From PubChem BioAssay (Tox21)
Values joined by “and” are separate entries in the source; they are usually repeats but may differ in a detail not shown here. Equal values may be shown once. Inconclusive results are not listed. A number with no mark means an inactive call. Active and inactive are the calls of the source. Calls come from the whole dose curve; as a rule, active = well fitted inhibition curve with a large enough effect in the repeat runs; inconclusive = weak or mixed curves, or effect the other way; inactive = no such curve, though single readings can be large or run the other way.

What follows are compounds tested against Nuclear receptor subfamily 1 group I member 3 (Homo sapiens) (UniProt Q14994) (assay: qHTS assay to identify small molecule antagonists of the constitutive androstane receptor (CAR) signaling pathway (AID 1224838;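 note: HepG2 cells stably expressing hCAR with CYP2B6 luciferase reporter stimulated by CITCO; nearly all actives have a fitted effect of over 40% in size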)). Settings: HepG2-CYP2B6-hCAR luciferase, CITCO-stimulated, 24 h; series mostly up to 92.4 µM; activity, negative = inhibition: at the top concentration.
Text: U.S. Tox21 Program National Center for Advancing Translational Sciences [NCATS] NIH Chemical Genomics Center [NCGC] U.S. Environmental Protection Agency [EPA] National Institutes of Environmental Health Sciences [NIEHS] National Toxicology Program [NTP] U.S. Food and Drug Administration [FDA] Tox21 Assay Overview: The constitutive androstane receptor (CAR) is a nuclear receptor which regulates multiple drug metabolizing enzymes (DMEs) and transporters. Activating CAR will generally increase the transcription and subsequent translation of CYP2B6 and CYP3A4. These two DMEs represent about 50% of the drug metabolizing potential in the body. When CAR is deactivated, the metabolizing potential in the body will decrease, subsequently increasing the toxicity in the body or lowering the therapeutic potential of a pro-drug. Recently, there have also been studies performed indicating CARs role in energy metabolism and cancer therapy. Therefore, inhibiting CARs activity could have a potential effect on diabetes and cancer. Identifying environmental toxins and compounds which modulate CAR, through the use of the Tox21 10K compound collection, will be an important step in determining the toxicity and potential therapeutic effects these factors will have on the human body.
Tox21 Assay Protocol Summary: A double-stable (hCAR and CYP2B6-2.2kb) transfected cell line, derived from human hepatoma (HepG2) cells, was utilized for the duration of the quantitative high-throughput screens. The HepG2-CYP2B6-hCAR cells suspended in DMEM culture medium supplemented with 10% FBS, 5 ug/mL blasticidin, 0.5 mg/mL geneticin, 100 U/mL penicillin and 100 ug/mL streptomycin were dispensed at 2500 cells/4 uL/well in 1536-well white solid bottom plates using a Multidrop Combi. After the assay plates were incubated at 37 C/5% CO2 for 4 hrs, 23 nL of compounds at 15 concentrations (from 5-48 columns) or positive control (from 1 to 4 columns) were transferred to the assay plates using a Pintool station. One uL of CITCO, was added using a Flying Reagent Dispenser to generate a final concentration of 50 nM CITCO inside each well. After a 24 hr incubation period at 37 C/5% CO2, four uL of ONE-Glo reagent was added into the assay plates using a Flying Reagent Dispenser. After a 30 min incubation period at room temperature, the luminescence intensity in the assay plates was measured using a ViewLux plate reader.
% is set by controls: 0 for no effect and ±100 for the full control effect; potency is the fitted concentration of half-maximal effect.

Sequence of Nuclear receptor subfamily 1 group I member 3 (Homo sapiens) (Q14994 whole entry, looked up): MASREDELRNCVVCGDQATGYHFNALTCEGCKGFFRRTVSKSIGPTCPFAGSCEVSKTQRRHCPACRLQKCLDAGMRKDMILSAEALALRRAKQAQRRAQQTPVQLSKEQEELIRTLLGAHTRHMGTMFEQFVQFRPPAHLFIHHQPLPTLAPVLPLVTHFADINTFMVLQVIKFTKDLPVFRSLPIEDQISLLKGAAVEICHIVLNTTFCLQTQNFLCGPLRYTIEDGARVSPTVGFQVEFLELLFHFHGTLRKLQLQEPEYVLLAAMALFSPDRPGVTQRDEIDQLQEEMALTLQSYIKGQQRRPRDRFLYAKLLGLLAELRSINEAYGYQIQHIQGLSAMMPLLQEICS

Row | Compound | activity, negative = inhibition | Potency
1 | CC(=O)Nc1ccccc1C | 4.51% | –
2 | CC(=O)[C@H]1CC[C@H]2[C@@H]3C[C@H](C)C4=CC(=O)CC[C@]4(C)[C@H]3[C@@H](O)C[C@]12C | 33.3% [at 42.5 µM] | –
3 | CN1C(=O)CC(C)(c2ccccc2)C1=O (stereo not given) | 32.6% [at 42.5 µM] | –
4 | NCC1CCCC(CN)C1 (stereo not given) | -0.474% | –
5 | CC(=N\O)/C(C)=N/O | 1.88% | –
6 | CCCCCCCCCCCC[N+](C)(C)CC(=O)[O-] | -1.11% | –
7 | Cc1ccc(Nc2nccc(N(C)c3ccc4c(C)n(C)nc4c3)n2)cc1S(N)(=O)=O | -0.863% [at 42.5 µM] | –
8 | CN1CCCN=C1/C=C/c1cccs1 | -11.4% [at 42.5 µM] | –
9 | Cc1cc(OI)c(C(C)C)cc1-c1cc(C(C)C)c(OI)cc1C | 23.5% [at 42.5 µM] | –
10 | O=C(Nc1ccccc1)Nc1ccccc1 | 178% | –
11 | C=CC(=C)CCCC(C)(C)OC(C)=O | 19.4% | –
12 | CCCCCCCCCCCCCCCCBr | -0.414% [at 19 µM] | –
13 | COC(=O)c1cc(S(N)(=O)=O)ccc1OC | -2.33% [at 42.5 µM] | –
14 | CCCCCC=CCC=CCCCCCCCC(=O)OCC | 22.7% [at 42.5 µM] | –
15 | CN(C)CCOC1=Cc2ccccc2Sc2ccc(Cl)cc21 | 43.1% [at 42.5 µM] | –
16 | CC1CC(O)CC(C)(C)C1 (stereo not given) | -16.8% | –
17 | O=C(O)C(Cc1cc(I)c(O)c(I)c1)c1ccccc1 (stereo not given) | 6.81% [at 42.5 µM] | –
18 | CCOC(=O)[C@@H](C)Oc1ccc(Oc2nc3ccc(Cl)cc3o2)cc1 | 44.2% | –
19 | COCc1c(C(C)C)nc(C(C)C)c(/C=C/[C@@H](O)C[C@@H](O)CC(=O)O)c1-c1ccc(F)cc1 | – | 4.73 µM (active) and 6.05 µM (active)
20 | O=C(N[C@@H](c1ccccc1)[C@@H]1CCCCN1)c1cccc(C(F)(F)F)c1Cl | – | 48.6 µM (active)

Row | Compound | activity, negative = inhibition | Potency
21 | CCCCC1C(=O)N(c2ccccc2)N(c2ccc(O)cc2)C1=O (stereo not given) | – | 29.8 µM (active)
22 | O=C(c1ccc(O)cc1)c1ccc(Cl)cc1 | 196% | –
23 | O=C(/C=C/c1ccccc1)OCCCc1ccccc1 | 51.6% | –
24 | CCCOC(=O)c1ccc(C(=O)OCCC)nc1 | 11% | –
25 | c1ccc(COCc2ccccc2)cc1 | -17.9% | –
26 | Cc1ccc(S(=O)(=O)NC2CCCCC2)cc1 | 47.6% | –
27 | O=C(NCCCN1CCOCC1)c1ccc(Cl)cc1 | 36.5% [at 42.5 µM] | –
28 | NC(=O)Nc1ccc(Cl)c(Cl)c1 | 6.42% | –
29 | OCC1CC=CCC1 (stereo not given) | 0.346% | –
30 | CCCCCCCC/C=C\CCCCCCCC(=O)OC | -9.55% | –
31 | CCCOc1ccc(S(=O)(=O)N2CCN(CC)CC2)cc1-c1nc2c(CC)n(Cc3ccccn3)nc2c(=O)[nH]1 | 24.4% | –
32 | CCC(=O)OC/C=C/c1ccccc1 | – | inactive
33 | CCCCC(CC)CNCC(CC)CCCC (stereo not given) | -1.02% | –
34 | C(=C\c1ccccc1)/CN1CCN(C(c2ccccc2)c2ccccc2)CC1 | -9.99% [at 42.5 µM] | –
35 | CNC(=O)N(c1ccccc1)c1ccccc1 | 34.9% | –
36 | Fc1ccccc1[C@@H](F)COC1CCC(Nc2ncnc3[nH]ncc23)CC1 (stereo not given in full) | -7.99% | –
37 | OCCSc1ccccc1 | -12.4% | –
38 | CCOC(=N)CC(=O)OCC | 0.581% | –
39 | COC(=O)Nc1nc2ccc(C(=O)c3cccs3)cc2[nH]1 | 289% [at 42.5 µM] | –
40 | O=C(O)c1snc(Cl)c1Cl | 36.2% | –
